HT1080-NT tox: qHTS for induction of synthetic lethality in tumor cells producing 2HG: qHTS for the HT-1080-NT fibrosarcoma cell line; HT-1080-NT fibrosarcoma viability, CellTiter-Glo ATP luminescence, 48 h; Potency, µM (highest dose often 46.1 µM), without a hit: at the highest dose activity, negative = less viability, hits mostly cytotoxic; 360,000 tested, 1.6% active;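 also: NT is the 2HG producing partner of a matched IDH1 knockdown line; 0% = DMSO-treated cells and -100% = media-only wells without cells; nearly all actives have a fitted effect of over 55% in size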
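HT-1080-NT; 750 cells/well; 5% FBS RPMI; 48 h compound, 37 degrees C; CellTiter-Glo luminescence; curve fitting and curve-class assignment.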
TDP1 cell CPT: qHTS for Inhibitors of human tyrosyl-DNA phosphodiesterase 1 (TDP1): qHTS in cells in presence of CPT. AID 686979, 2013. chicken DT40 Tdp1-/-;hTDP1 cells + 20 nM CPT, ATP luminescence, 48 h. Potency, µM (titrated, usually from 46.2 µM), without a hit: at the highest dose activity change, negative = growth inhibition, most hits filed as inhibitors. 420,000 tested, 12% active; also: % is scaled to controls: 0 for no effect and ±100 for the full control effect; nearly all actives have a fitted effect of over 55% in size
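Chicken DT40 Tdp1-/- cells stably complemented with human TDP1 were seeded at 400 cells/well in medium containing 20 nM camptothecin, exposed to pin-transferred compounds, and grown at 37 °C for at least 48 hr. Viability was read as ATP luminescence.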
TGFb inhibitor: qHTS for Inhibitors of TGF-b | AID 588855, 2011 | HepG2 CAGA-GFP TGF-b/SMAD3 reporter, GFP fluorescence, 18 h; TGF-beta stimulated, 500 pg/mL final | 410,000 tested, 1.2% active | Potency, µM (doses to about 46.1 µM), for inactives: at the highest dose activity, negative = inhibition, usual class: inhibitors; also: % is scaled to controls: 0 for no effect and ±100 for the full control effect; nearly all actives have a fitted effect of over 65% in size
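Inhibition was scored as loss of TGF-beta-induced (500 pg/mL final, 18 hours, 37 degrees C) GFP in HEPG2 cells carrying a CAGA-GFP reporter, in DMEM with 1% FBS. Well GFP was summed per cell; Activity was normalised to unstimulated and stimulated DMSO wells, then concentration-response fitting.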
TDP1 cell noCPT: qHTS for Inhibitors of human tyrosyl-DNA phosphodiesterase 1 (TDP1): qHTS in cells in absence of CPT; DT40 Tdp1-/- hTDP1 cells, no CPT, ATP luminescence, 48 h; 420,000 tested, 15% active; Potency, µM (series often up to 46.2 µM), without a hit: top-dose activity change, negative = growth inhibition, usual class: inhibitors; AID 686978, 2013; also: % is scaled to controls: 0 for no effect and ±100 for the full control effect; nearly all actives have a fitted effect of over 55% in size
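No-CPT arm: Tdp1-/-;hTDP1 DT40 cells (400/well) plus compounds, incubated ≥48 hr at 37 °C. Readout CellTiter-Glo luminescence.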
HT1080 IDH1KD tx: qHTS for induction of synthetic lethality in tumor cells producing 2HG: qHTS for the HT-1080-IDH1KD cell line | HT-1080 IDH1 knockdown viability, ATP luminescence, 48 h | Potency, µM (top dose mostly 46.1 µM), inactives show top-dose activity, negative = toxicity, usual class: cytotoxic | 360,000 tested, 2% active | AID 686971, 2013;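 also: 0% = DMSO wells and -100% = cell-free medium wells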
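CellTiter-Glo luminescence after 48 h compound exposure at 37 degrees C of IDH1-knockdown HT-1080 cells in 5% FBS RPMI. %Activity scaled between DMSO wells and cell-free media wells, with curves fitted and assigned curve classes.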
HepG2 tox: qHTS for Inhibitors of TGF-b: Cytotox Counterscreen | 410,000 tested, 0.76% active | HepG2 CAGA-GFP viability, ATP luminescence, 18 h | AID 588856, 2011 | Potency, µM (titrated, usually from 46.1 µM), for the others: at the highest dose activity change, negative = cytotoxicity, hits mostly cytotoxic
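HepG2 CAGA-GFP cells (1000/well, DMEM with 1% FBS) received compound, then TGF-beta at 500 pg/mL final, and were incubated 18 hours at 37 degrees C. Viability was read by CellTiter-Glo luminescence. Media-only wells were set as complete cell-killing and DMSO as no toxicity.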
The depositor's hits bear a star; u = inconclusive; x = not tested or not shown. In the library only some 17% were active in any assay of this set; here they are far more common. Calls follow the shape of the dose curve; as a rule, active = well fitted curve in the direction sought with a large enough effect; inconclusive = small, poorly fitted or top-dose-only effect, or another doubt; inactive = no such curve, though single readings can be large; an effect the other way counts as inactive or inconclusive. Potency is read from the fitted curve at half-maximal effect.

SMILES	HT1080-NT tox	TDP1 cell CPT	TGFb inhibitor	TDP1 cell noCPT	HT1080 IDH1KD tx	HepG2 tox
C[C@]12CCC(=O)C=C1CC[C@@H]1C2[C@@H](O)C[C@@]2(C)[C@H]1CC[C@]2(O)C(=O)CO (some centres not stated)	x	0.9%	x	u	x	x
CCOC(=O)/C(C#N)=C\c1c(OCC)n(CC)c2ccccc12	-1.5%	u	0.0%	18.4µM*	-6.4%	14.7%
CCn1c2ccccc2c2nnc(NN)nc21	-1.6%	u	u	u	2.9%	-20.1%
Clc1ccc(OCc2nnc(SCc3nc4ccccc4[nH]3)n2Cc2ccco2)cc1	-3.7%	20.6µM*	u	20.6µM*	-16.0%	-28.0%
CC(C)Oc1ccc(F)cc1-c1cc(C(=O)Nc2ccc(C(C)(C)C)cc2)[nH]n1	23.1µM*	6.51µM*	u	3.26µM*	18.4µM*	-78.9%
COc1ccc(OCC(=O)N(C)Cc2ccccc2)cc1	14.4%	0.0%	3.4%	-16.1%	10.0%	-2.2%
COc1ccc(S(=O)(=O)N(CC(=O)NC2CC2)c2ccc(C)cc2)cc1OC	-0.6%	-1.0%	12.4%	-21.2%	3.7%	-6.4%
Cc1ccccc1NC(=O)C1C2CCCC1C2c1ccccc1 (configuration not stated)	-0.2%	18.4µM*	0.6%	u	-4.0%	-16.7%
O=c1c(Cc2ccc(F)cc2)c(O)ccn1CCCn1ccnc1	-0.4%	-2.1%	2.1%	9.8%	0.6%	26.7%
Clc1ccc(-c2nc(-c3cc4cc(Cl)ccc4o3)cs2)cc1	-4.3%	-7.4%	38.1%	-4.7%	-4.3%	52.0%
Cc1cccc(C(=O)Nc2cc3c(cc2N2CCCCC2)n(C)c(=O)c(=O)n3C)c1	x	6.2%	-0.9%	-4.2%	x	-21.2%
COc1cccc(N2CCN(C(=O)c3ccc(CSc4nc5ccncc5[nH]4)cc3)CC2)c1	-11.3%	18.4µM*	u	18.4µM*	-13.4%	-33.1%
O=S(=O)(c1ccc(Br)c2ccccc12)N1CCCC1	1.3%	4.0%	u	-25.7%	-27.0%	-1.8%
CC(C)n1c(-c2ccc(C(C)(C)C)cc2)n[nH]c1=S	-25.6%	11.2µM*	-5.5%	u	-23.3%	-32.5%
CCn1cc(S(=O)(=O)N2CCc3ccccc3C2)cn1	-3.3%	-14.9%	5.0%	9.2%	-0.5%	1.2%
c1ccc(-c2nnc3sc(CN4CCc5ccccc54)cn23)cc1	x	20.6µM*	-2.9%	u	x	-5.7%
COc1ccc(NC(=O)c2sc3nc4c(cc3c2N)CCCCCC4)cc1OC	x	u	0.1%	u	x	6.0%
COc1ccc(C)cc1NC(=O)c1cc(S(=O)(=O)N2CCC3(CC2)OCCO3)ccc1F	11.4%	-24.9%	-0.2%	-26.7%	15.6%	1.8%
Cc1[nH]n(-c2ccccc2)c(=O)c1C(c1ccccc1[N+](=O)[O-])C(C#N)C#N (configuration not stated)	2.1%	u	-17.7%	u	-13.2%	-1.7%
O=C(C1CCC(CNS(=O)(=O)c2ccc(Br)s2)CC1)N1CCN(c2ccc(F)cc2)CC1 (configuration not stated)	x	u	-7.5%	4.11µM*	x	-11.2%
COC(=O)N/N=C/c1cc(N=Nc2ccccc2Cl)ccc1O	-14.9%	u	7.1%	u	-22.2%	2.3%
CCOC(=O)C1CCCN(C(=O)Cn2c(=O)c3cccn3c3cccnc32)C1 (configuration not stated)	5.9%	3.4%	-8.7%	8.8%	2.9%	-10.3%
C#CCN[C@@H]1CCc2ccccc21	x	2.2%	x	-6.4%	x	x
O=c1[nH]c(SCc2ccc(F)cc2Cl)nc2ccccc12	1.4%	-42.4%	-0.1%	20.6µM*	-2.1%	-8.3%
CN(C)CCN(C(=O)CCc1ccccc1)c1nc2c(F)cc(F)cc2s1	-1.5%	-10.2%	-9.4%	-20.3%	2.0%	-19.0%
SMILES	HT1080-NT tox	TDP1 cell CPT	TGFb inhibitor	TDP1 cell noCPT	HT1080 IDH1KD tx	HepG2 tox
CCOC(=O)c1sc(Nc2nc3c(OC)cccc3s2)cc1C	-22.8%	u	u	16.4µM*	u	-37.8%
CCOC(=O)C1(Cc2ccccc2)CCN(Cc2nccn2CC)CC1	-12.3%	u	-24.2%	u	-17.6%	-10.6%
COCCNc1nc2cc(-c3ccccc3)sc2c(=O)n1C	-4.6%	u	7.7%	u	-6.6%	-14.5%
Cc1nc([N+](=O)[O-])c(Br)n1CC(=O)c1ccc(Cl)cc1	u	8.2µM*	u	7.31µM*	18.4µM*	-89.2%
O=C(OCCN(C1=NS(=O)(=O)c2ccccc21)c1ccccc1Cl)c1ccc(Cl)cc1	-16.4%	18.4µM*	u	u	0.3%	-33.1%
CC(C)(C)c1nn(-c2ccccc2)c2[nH]c(=O)c(CNCc3ccco3)cc12	-27.5%	20.6µM*	-8.5%	23.1µM*	u	-34.6%
CCN(Cc1ccccc1)C(=O)CN(c1ccc(OC)cc1)S(=O)(=O)c1c(C)nn(C)c1C	x	3.9%	-9.6%	u	x	-6.1%
CCCCN(C(=O)c1ccc(S(=O)(=O)N2CCCCC2)cc1)C1CCS(=O)(=O)C1 (configuration not stated)	-12.6%	u	-17.1%	-23.2%	-5.3%	-30.1%
O=C(N/C=N/OCc1ccc(Cl)cc1Cl)NOCc1c(Cl)cccc1Cl	16.4µM*	20.6µM*	-15.5%	23.1µM*	16.4µM*	17.8µM*
NC(=O)C1=CC2C3C=CC2(O)C(=O)OC3O1 (configuration not stated)	u	5.17µM*	11.2µM*	5.8µM*	20.6µM*	12.6µM*
O=C(Nc1ccc(Cl)cc1Cl)c1cc(S(=O)(=O)N2CCN(c3ccccc3F)CC2)ccc1F	x	9.2µM*	-14.5%	8.2µM*	x	0.6%
O=C(Nc1nccs1)c1ccc(COc2ccccc2Br)o1	10µM*	u	u	u	u	-17.2%
O=[N+]([O-])c1ccc2nc(/C=C/c3ccc(Cl)cc3)[nH]c2c1	u	20.6µM*	u	18.4µM*	u	-30.8%
COCCn1nc2cc(C(=O)NCC34CC5CC(CC(C5)C3)C4)ccc2c1OC	11.0%	-24.7%	-18.0%	u	0.2%	-3.3%
C/C=C/c1ccc(OCCOCCOc2cccc3cccnc23)c(OC)c1	-12.4%	23.1µM*	-27.0%	14.6µM*	-12.7%	-23.8%
CSc1ccccc1C(=O)N(CC1CCCO1)c1c(N)n(Cc2ccccc2)c(=O)[nH]c1=O (configuration not stated)	1.7%	-0.2%	0.8%	-16.1%	-0.3%	-34.8%
CC(C)n1nc(C(=O)OCC(=O)NCCc2ccc(S(N)(=O)=O)cc2)c2ccccc2c1=O	5.3%	-1.1%	-1.0%	21.8%	4.5%	7.6%

High-throughput results: PubChem BioAssay, National Center for Advancing Translational Sciences (NCATS)
